How the values were obtained:
Test in all cases: PBM binding z-score (relative to random genomic background probes); higher = stronger binding; sequences stand for … in GC…GCGATTGACAGCGTAGAATGAAGG
[1] = tested on: FXR:RXRa (NR concentration 270 nM, RXRa partner concentration 90 nM)
Outline: (§1)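 Ligand-free nuclear receptor dimers were bound for 1 h to custom Agilent 4×180K protein-binding microarrays. Detection used antibodies against each partner (one per run). Binding z-scores rest on regression-normalized fluorescence, with random background probes as the reference.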

[2] = tested on: LXRa:RXRa (NR concentration 270 nM, RXRa partner concentration 90 nM)
Outline: as §1

[3] = tested on: LXRa homodimer (NR concentration 270 nM)
Outline: as §1

[4] = tested on: LXRb:RXRa (NR concentration 270 nM, RXRa partner concentration 90 nM)
Outline: as §1

[5] = tested on: LXRb homodimer (NR concentration 270 nM)
Outline: as §1

[6] = tested on: PPARa:RXRa (NR concentration 270 nM, RXRa partner concentration 90 nM)
Outline: as §1

[7] = tested on: PPARg:RXRa (NR concentration 180 nM, RXRa partner concentration 90 nM)
Outline: as §1

[8] = tested on: PPARg:RXRa 270nM:90nM, anti-RXR (NR concentration 270 nM, RXRa partner concentration 90 nM)
Outline: as §1

[9] = tested on: PPARg:RXRa 30nM:10nM, anti-RXR (NR concentration 30 nM, RXRa partner concentration 10 nM)
Outline: as §1

[10] = tested on: PPARg:RXRa 90nM:30nM, anti-RXR (NR concentration 90 nM, RXRa partner concentration 30 nM)
Outline: as §1

[11] = tested on: PPARg:RXRa DBDmut IVT, anti-RXR (DBD mutation: RXRa K156A/R161A, NR concentration 270 nM, RXRa partner concentration 90 nM)
Outline: as §1

[12] = tested on: PPARg:RXRa IVT, anti-PPARg (NR concentration 270 nM, RXRa partner concentration 90 nM)
Outline: as §1

[13] = tested on: PPARg DBDmut:RXRa IVT, anti-PPARg (DBD mutation: PPARg1 K132A/R137A, NR concentration 270 nM, RXRa partner concentration 90 nM)
Outline: as §1

[14] = tested on: PPARg DBDmut IVT, anti-PPARg (DBD mutation: PPARg1 K132A/R137A, NR concentration 270 nM)
Outline: as §1

[15] = tested on: PPARg homodimer (NR concentration 180 nM)
Outline: as §1

[16] = tested on: PXR:RXRa (NR concentration 270 nM, RXRa partner concentration 90 nM)
Outline: as §1

[17] = tested on: PXR homodimer (NR concentration 270 nM)
Outline: as §1

[18] = tested on: RARa:RXR (NR concentration 270 nM, RXRa partner concentration 90 nM)
Outline: as §1

[19] = tested on: RARa homodimer (NR concentration 270 nM)
Outline: as §1

[20] = tested on: RARb:RXRa (NR concentration 270 nM, RXRa partner concentration 90 nM)
Outline: as §1

| Sequence | PBM binding z-score [1] | PBM binding z-score [2] | PBM binding z-score [3] | PBM binding z-score [4] | PBM binding z-score [5] | PBM binding z-score [6] | PBM binding z-score [7] | PBM binding z-score [8] | PBM binding z-score [9] | PBM binding z-score [10] | PBM binding z-score [11] | PBM binding z-score [12] | PBM binding z-score [13] | PBM binding z-score [14] | PBM binding z-score [15] | PBM binding z-score [16] | PBM binding z-score [17] | PBM binding z-score [18] | PBM binding z-score [19] | PBM binding z-score [20] |
| --- | --- | --- | --- | --- | --- | --- | --- | --- | --- | --- | --- | --- | --- | --- | --- | --- | --- | --- | --- | --- |
| CATACAGGGTCAGCTAGGCCTGAGTAGGGACGGC | 4.59 | 2.64 | -0.384 | 1.79 | 0.0921 | 4.12 | 3.11 | 2.94 | 0.751 | 1.89 | 1.1 | 2.26 | 0.675 | -0.0533 | 1.27 | 1.8 | -0.411 | 3.27 | 0.583 | 3.86 |
| CCGACTGGGACAGAAAGGTTACCATACCATCCGG | 0.177 | 0.493 | -0.124 | 0.512 | -1.05 | 1.71 | 1.4 | 1.74 | 0.364 | 1.34 | 0.593 | 1.09 | -0.448 | -0.875 | 1.09 | 1.01 | 0.0178 | 1.63 | -0.302 | 1.47 |
| AGTCAAAGTTCAGGACGAGTTAACGTAAAGCACG | 3.79 | 3.99 | 1.02 | 1.9 | 0.173 | 3.38 | 4.32 | 4.63 | 2.21 | 4.17 | -0.151 | 1.53 | 0.0233 | 0.458 | 1.18 | 3.59 | 1.43 | 2.4 | 1.1 | 4.21 |
| AGAATGAGGTTAAGATGAGGGAAACAGAATACAT | 2.41 | 2.35 | 0.0375 | 1.84 | 0.124 | 3.52 | 2.55 | 2.24 | 1.31 | 1.78 | 2.68 | 2.39 | 1.61 | 0.526 | 0.984 | 1.35 | 0.581 | 2.22 | 0.74 | 1.95 |
| TCTCGGAGCACACGAAGGTCAGAGCTTTCCAGAG | 0.286 | 0.742 | -0.215 | 0.706 | -1.73 | 1.7 | 0.118 | 1.06 | 1.04 | 0.995 | 0.43 | 0.198 | -0.909 | -1.03 | 0.396 | 1.12 | -1.04 | 1.49 | -1.5 | 2.39 |
| GCGACTGGGGCATCAGCAGGCTACCATAACTTAA | -0.662 | -0.723 | -0.307 | -0.378 | -1.43 | 0.138 | 0.565 | 0.457 | -1.02 | -0.389 | 4.01 | 2.87 | -0.343 | -1.56 | -0.243 | -0.692 | -0.801 | -0.592 | -1.13 | 0.346 |
| TCTAGTTGGTCAAGGAGGTCACACACGACGGGTA | 3.04 | 3.16 | 1.88 | 3.23 | 0.53 | 3.73 | 2.59 | 3.56 | 3.6 | 3.39 | 2.22 | 3.77 | 0.973 | 1.49 | 2.56 | 4.22 | 1.23 | 4.22 | 1.46 | 3.47 |
| CCGACTGGGGCCAAGGTTACCATACTCAGTACGA | 0.714 | 0.334 | -0.174 | 0.728 | -0.267 | 1.91 | 3.85 | 4.51 | 1.74 | 3.8 | 0.261 | 1.58 | -1.03 | -0.715 | 0.238 | 0.644 | 0.142 | 1.14 | -0.0443 | 1.77 |
| CGAACTAGGTTAGAACAGGACAGTGAAGGATGAT | 0.283 | 0.174 | -0.0175 | -0.235 | 0.0334 | 1.22 | 1.6 | 1.27 | 0.448 | 0.886 | 5.02 | 4.21 | 0.977 | 0.101 | 0.487 | -0.0109 | -0.256 | 0.212 | -0.0731 | 0.527 |
| ACTAGTTGGTCAGCTGAGCTCACACACAATTCGG | -0.29 | -0.363 | -0.563 | -0.541 | -0.142 | -0.497 | 0.575 | -0.784 | -0.476 | -0.673 | 0.771 | 0.632 | 0.319 | 0.574 | -0.1 | -0.455 | -0.49 | -0.357 | -0.333 | 0.363 |
| TGAATGAGGTTAAAGTTCAGGGAACGTGGCGTCG | 5.71 | 4.98 | 2.46 | 3.68 | 0.344 | 6.3 | 9.26 | 8.25 | 8.5 | 9.05 | 2.35 | 5.08 | 1.25 | 1.55 | 1.98 | 5.23 | 0.746 | 6.19 | 0.262 | 3.63 |
| CCTCGGAGGACAACAGGAGGGCAGAGCTGCCAGA | -0.363 | -0.203 | -0.39 | -0.91 | -0.963 | -0.724 | -0.101 | -1.25 | -1.32 | -1.32 | -0.405 | -0.306 | -2.18 | -1.69 | -0.00297 | -0.394 | -0.631 | -0.517 | -0.328 | 1.73 |
| TAGCCTATGTCAGATCGGGCCAGTATACGCTATA | -0.25 | -0.56 | -0.38 | -0.651 | -0.818 | -0.546 | 0.0766 | -0.557 | -0.477 | -0.278 | -0.342 | -0.424 | -0.269 | -0.692 | -1.19 | -0.323 | -0.853 | 0.184 | -0.755 | 0.0129 |
